KCNQ2 enhance = potentiators of rat KCNQ2 potassium channel. O88943. CHO-K1 KCNQ2, FluxOR thallium flux fluorescence; active compounds read high. B-score at 10 µM. hit rate 0.54% among 310,000;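 active means fluorescence ratio B-score at least 3 SD of library B-scores, with initial fluorescence B-score within 3 of them, cut at about 5.3 in these data; same plate scores as AID 2156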;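 further: B-score of peak minus minimum over baseline fluorescence ratio after K+ and Tl+ stimulus; positive B-score means potentiation of KCNQ2 with more thallium influx and brighter signal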
KCNQ2 block = blocks the rat KCNQ2 potassium channel; O88943; B-score at 10 µM; hit rate 1.1% among 310,000; CHO-K1 KCNQ2, FluxOR thallium flux, 20 min; active compounds read low;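 active means fluorescence ratio B-score at most minus 3 library SDs, with starting brightness B-score within 2 library SDs, cut at about -5.5 in these data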
* = called active by the depositor; i = inactive; . = not tested or not shown. Hits are enriched below; roughly 1.6% of the tested compounds scored in any of these assays.

SMILES	KCNQ2 enhance	KCNQ2 block
CC1CCCN(C(C(=O)Nc2ccc3c(c2)OCCO3)c2ccccc2)C1 (configuration not stated)	.	i
Cc1ccc(NC(=O)c2sc3nc(C)nc(N4CCN(c5ccccn5)CC4)c3c2C)c(C)c1	.	i
CC1Cc2ccccc2N1C(=S)NC(=O)c1cccc(Br)c1 (configuration not stated)	27.8*	i
CCN(CC)S(=O)(=O)c1cc(C)c(C)cc1OCC(=O)NC1CCCC1	.	i
CC(C)(C)NC(=O)c1cc(-c2ccc3c(c2)OCO3)nc2ccccc12	-5.62	-5.62*
CCCCOCCCNC1=NCCCCC1	.	i
COC(=O)c1cc(=O)n(Cc2ccc(F)cc2)c(=Nc2ccccc2)s1	-5.8	-5.8*
Cc1cccc(N2CN=c3s/c(=C\c4ccncc4)c(=O)n3C2)c1	.	i
COc1ccc(C(=O)Nc2ccccc2N2CCN(C(=O)c3ccccc3)CC2)cc1Br	-7.16	-7.16*
COc1ccc(C(CNC(=O)CSc2ccc(Br)cc2)N2CCOCC2)cc1 (configuration not stated)	1.4	i
COc1ccc([N+](=O)[O-])cc1/C=N/NC(=O)CNC(=O)c1cccc(F)c1	.	i
COc1ccc(NC(=O)CCC(=O)Nc2ccc3nc(N4CCOCC4)cc(C)c3c2)c(OC)c1	0.24	i
O=C(c1ccc2c(c1)OCO2)C1CCCN(Cc2cccc(C(F)(F)F)c2)C1 (configuration not stated)	.	i
COc1ccccc1-c1cc(C(F)(F)F)nc(N2CCCC2)n1	0.01	i
Cc1c(S(=O)(=O)N2CCCC2)c(=O)n(C)c(=O)n1C	0.75	i
O=C(NCc1ccccc1)c1nc(S(=O)(=O)Cc2ccccc2)ncc1Cl	.	i
O=c1ccc(N=Nc2ccccc2)ccc1O	19.2*	i
Cc1ccc(C(=O)COC(=O)CN2C(=O)C3CC=CCC3C2=O)cc1[N+](=O)[O-] (configuration not stated)	.	i
C/C(=N\OCC(=O)Nc1c(C)cc(C)cc1C)c1ccc2c(c1)OCCO2	8.08*	i
Cc1ccccc1NC(=O)c1ccccc1-c1ccccc1	.	i
CCCCc1oc2c(c(=O)c1C)C(=O)CC(c1ccccc1)C2 (configuration not stated)	0.72	i
CCC/C=N/NC(=O)C1COc2ccccc2O1 (configuration not stated)	.	i
Cc1ccc(CNC(=O)/C=C/c2c(Cl)cccc2Cl)cc1	0.47	i
Clc1ccc(OCc2cn3ccccc3n2)c2ncccc12	-6.56	-6.56*
CCN(c1cccc(C)c1)S(=O)(=O)c1ccc(-c2cc(C)no2)s1	.	i
SMILES	KCNQ2 enhance	KCNQ2 block
COc1ccc(S(=O)(=O)Nc2cc(S(=O)(=O)c3ccccc3)c(O)cc2C)cc1	0.29	i
CC(C)(C)n1nnnc1C(c1cccnc1)N(Cc1ccccc1)Cc1cccs1 (configuration not stated)	.	i
CCC1CCCCN1C(=O)COc1ccc(F)cc1 (configuration not stated)	0.05	i
Cc1ccccc1CSc1ccc(-c2ccc3c(c2)OCO3)nn1	-5.77	-5.77*
CC(C)CC1(C(=O)NCCc2c[nH]c3ccccc23)C=CCN1C(=O)c1ccccc1 (configuration not stated)	-6.39	-6.39*
COc1ccc(-c2cc3nc(-c4ccccc4)cc(N4CCC5(CC4)OCCO5)n3n2)cc1	-6.5	-6.5*
CCCCNC(=O)CNC(=S)N(Cc1ccccc1F)C1CCCCC1	-6.85	-6.85*
C(=C/c1nccc2c1[nH]c1ccccc12)/c1ccc2c(c1)OCO2	.	i
CN(c1ccccc1)S(=O)(=O)c1cccc(C(=O)OCC(=O)NCc2ccco2)c1	1.31	i
Cc1csc(N2CCCC2c2nc3cc(Cl)c(N4CCCCC4)cc3n2CCOCCO)n1 (configuration not stated)	1.38	i
O=C(c1ccc(Cl)c(Cl)c1)N1CCC(=O)N(C(COCc2cccc(Cl)c2)Cc2ccccc2)CC1 (configuration not stated)	-6.19	-6.19*
CCCn1c(=O)c(C(=O)NCc2ccc3c(c2)OCO3)c(O)c2ccccc21	-5.87	-5.87*
COc1cccc(N(CC(=O)Nc2ccccc2C)S(C)(=O)=O)c1	.	i
Cc1occc1C(=O)Nc1ccccc1NC(=O)c1ccoc1C	0.04	i
COc1cc(-c2nnn(CC#N)n2)ccc1OCc1ccccc1	.	i
COc1ccc(-c2nc(NC(=O)c3[nH]c(C)c(C(C)=O)c3C)sc2C)cc1	-6.47	-6.47*
COc1cccc(CN(C)C(=O)c2cc(COc3c(F)cccc3F)on2)c1	.	i
Cc1ccc(S[C@@H](CCN2CC[C@H](NC(=O)OCc3ccccc3)CCC2=O)c2ccccc2)cc1	-6.89	-6.89*

Screening data deposited in PubChem BioAssay by Johns Hopkins Ion Channel Center.
